Experiment [1] in a line: antimalarial activity against Dd2 strain (AID 2302;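 active means growth inhibition above 50% at the single 2 µM test dose, taken to imply half-maximal potency below 2 µM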;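 further: 0% = DMSO untreated growth and 100% = chloroquine plus artemisinin killed control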). The following applies: P. falciparum Dd2 in RBCs, LDH growth readout, 72 h; at 2 µM; active compounds read high.
A short description of experiment [2]: HepG2 cytotoxicity, primary screen, cytotoxicity control for P. falciparum antimalarial project, cell-based, ATP luminescence (AID 2303;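 active means inhibition above 50%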;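 further: 0% = DMSO wells and 100% = digitonin-killed cells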). The following applies: HepG2 viability, 24-48 h, at 10 µM, active compounds read high.
Experiment [3] deals with L-lactate dehydrogenase (Plasmodium falciparum (isolate CDC / Honduras)) (UniProt Q27743). As to the kind of experiment: PfLDH activity inhibition – cell lysate, 3D7 strain, counter-screen for P. falciparum growth inhibition project (AID 2304).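 Further: 0% = vehicle and 100% = reference inhibitor.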 The following applies: P. falciparum 3D7 crude extract, LDH APAD/NBT absorbance; at 2 µM; active compounds read high. A general note: Counterscreens check selectivity or assay interference.
Sequence of L-lactate dehydrogenase (Plasmodium falciparum (isolate CDC / Honduras)) (Q27743 whole entry, looked up): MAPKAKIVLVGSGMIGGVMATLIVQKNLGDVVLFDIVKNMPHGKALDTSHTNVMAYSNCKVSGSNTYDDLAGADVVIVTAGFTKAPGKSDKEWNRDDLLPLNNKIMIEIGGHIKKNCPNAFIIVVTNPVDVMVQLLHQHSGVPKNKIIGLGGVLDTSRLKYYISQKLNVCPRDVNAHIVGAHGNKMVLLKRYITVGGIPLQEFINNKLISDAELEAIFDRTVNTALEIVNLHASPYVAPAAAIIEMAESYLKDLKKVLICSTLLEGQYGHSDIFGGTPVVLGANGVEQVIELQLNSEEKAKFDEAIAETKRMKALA

Experiment [4] in a line: inhibition of 3D7 malaria parasite growth – strain 3D7 (AID 2306).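 Further: 0% = DMSO wells and 100% = chloroquine plus artemisinin control wells.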 The following applies: P. falciparum 3D7 erythrocytic growth, LDH absorbance, 72 h; at 2 µM; active compounds read high.
Experiment [5] deals with Calcium-dependent protein kinase 1 (Plasmodium falciparum (isolate 3D7)) (UniProt P62344). The experiment can be described thus: PfCDPK1 kinase inhibitors, biochemical, TCAMS library (AID 1159585; cut-off not given, nearly all actives have IC50 up to about 0.98 µM;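 further: inhibitors leave more ATP so luminescence rises with inhibition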). As to conditions: recombinant PfCDPK1, Kinase-Glo ATP depletion luminescence. In general terms: Kinase-Glo measures the ATP left after a reaction by luminescence.
Sequence of Calcium-dependent protein kinase 1 (Plasmodium falciparum (isolate 3D7)) (P62344 whole entry, looked up): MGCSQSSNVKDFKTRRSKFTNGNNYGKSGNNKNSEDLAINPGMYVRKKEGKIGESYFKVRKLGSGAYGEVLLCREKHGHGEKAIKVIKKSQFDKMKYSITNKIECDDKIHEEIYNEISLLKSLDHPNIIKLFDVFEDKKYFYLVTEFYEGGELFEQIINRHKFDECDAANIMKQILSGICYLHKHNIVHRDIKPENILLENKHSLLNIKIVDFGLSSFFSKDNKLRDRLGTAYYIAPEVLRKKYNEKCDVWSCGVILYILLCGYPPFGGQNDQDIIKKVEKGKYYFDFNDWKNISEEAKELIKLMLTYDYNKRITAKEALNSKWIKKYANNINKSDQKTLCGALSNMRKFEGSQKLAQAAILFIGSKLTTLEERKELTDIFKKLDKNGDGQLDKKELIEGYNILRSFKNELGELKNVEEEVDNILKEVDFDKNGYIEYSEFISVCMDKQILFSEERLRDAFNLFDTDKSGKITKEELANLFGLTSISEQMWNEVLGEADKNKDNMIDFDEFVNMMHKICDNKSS
For experiment [6], the target named is Plasmodium falciparum protein kinase 6 (PK6, PF3D7_1337100) (UniProt Q8IDW1). As to the kind of experiment: PfPK6 kinase inhibitors, biochemical, TCAMS library (AID 1159586). The following applies: recombinant PfPK6, Kinase-Glo ATP depletion luminescence.
Sequence of Plasmodium falciparum protein kinase 6 (PK6, PF3D7_1337100) (Q8IDW1 1-305): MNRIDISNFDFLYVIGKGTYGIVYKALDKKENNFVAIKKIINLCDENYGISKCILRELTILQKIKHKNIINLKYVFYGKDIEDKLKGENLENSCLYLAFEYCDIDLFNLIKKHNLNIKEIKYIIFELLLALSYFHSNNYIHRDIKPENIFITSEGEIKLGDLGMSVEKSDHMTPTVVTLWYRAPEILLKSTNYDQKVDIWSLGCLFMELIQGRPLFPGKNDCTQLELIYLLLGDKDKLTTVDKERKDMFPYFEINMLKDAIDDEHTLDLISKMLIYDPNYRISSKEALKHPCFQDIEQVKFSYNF
Experiment [7] has as its target Protein kinase 7 (PK7), Plasmodium falciparum 3D7 (PF3D7_0213400) (UniProt Q7YTF7). As to the kind of experiment: inhibition of Plasmodium PK7 catalytic activity – biochemical, TCAMS antimalarial set, Kinase-Glo luminescence (AID 1159587). As to conditions: recombinant PfPK7, Kinase-Glo ATP depletion luminescence.
Experiment [8] deals with Calcium-dependent protein kinase 4 (Plasmodium falciparum (isolate 3D7)) (UniProt Q8IBS5). As to the kind of experiment: PfCDPK4 kinase inhibitors, biochemical, TCAMS library (AID 1159588; cut-off not given, nearly all actives have IC50 up to about 0.91 µM). As to conditions: recombinant PfCDPK4, Kinase-Glo ATP depletion luminescence.
Sequence of Calcium-dependent protein kinase 4 (Plasmodium falciparum (isolate 3D7)) (Q8IBS5 whole entry, looked up): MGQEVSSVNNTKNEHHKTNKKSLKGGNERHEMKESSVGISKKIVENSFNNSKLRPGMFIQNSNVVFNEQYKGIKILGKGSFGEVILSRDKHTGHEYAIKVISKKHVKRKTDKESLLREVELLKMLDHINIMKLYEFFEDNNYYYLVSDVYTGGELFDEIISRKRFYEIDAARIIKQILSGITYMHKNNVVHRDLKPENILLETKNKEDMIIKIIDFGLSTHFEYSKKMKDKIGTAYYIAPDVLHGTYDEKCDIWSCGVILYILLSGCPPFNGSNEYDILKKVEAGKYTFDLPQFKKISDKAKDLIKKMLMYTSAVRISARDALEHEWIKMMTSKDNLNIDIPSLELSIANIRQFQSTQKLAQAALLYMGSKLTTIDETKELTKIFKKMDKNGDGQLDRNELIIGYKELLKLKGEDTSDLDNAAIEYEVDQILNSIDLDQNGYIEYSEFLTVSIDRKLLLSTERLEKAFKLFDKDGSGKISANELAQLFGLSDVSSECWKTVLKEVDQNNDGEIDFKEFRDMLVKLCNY

SMILES strings stand for the structures. Values without a mark were called inactive. For some of these results: Potency and affinity values are given separately. Active and inactive are the calls of the source. Unless noted, how the calls were made is not given here.

Sequence of Protein kinase 7 (PK7), Plasmodium falciparum 3D7 (PF3D7_0213400) (Q7YTF7 1-343): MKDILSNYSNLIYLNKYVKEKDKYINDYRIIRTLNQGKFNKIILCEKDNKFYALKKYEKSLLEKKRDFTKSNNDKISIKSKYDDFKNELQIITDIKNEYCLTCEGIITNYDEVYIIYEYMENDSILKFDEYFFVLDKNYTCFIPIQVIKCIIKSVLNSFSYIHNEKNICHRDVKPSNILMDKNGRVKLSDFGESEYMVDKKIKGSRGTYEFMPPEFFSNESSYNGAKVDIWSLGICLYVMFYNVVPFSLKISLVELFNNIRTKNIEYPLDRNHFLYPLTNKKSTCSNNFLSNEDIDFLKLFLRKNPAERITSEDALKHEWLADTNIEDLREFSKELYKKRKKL

Regarding `N#Cc1ccc(C=NNc2nc3ccccc3[nH]2)cc1`, the growth inhibition in experiment [1] was 71% (active); in experiment [4], 101% (active). Also, the inhibition (commonly the drop in the measured response relative to a control, in per cent) is -4% in experiment [2] and 3% in experiment [3]. Besides, the outcome in experiment [5], in experiment [6], in experiment [7] and in experiment [8] was inactive.
On to `Cc1cc(C(=O)CN2C(=O)NC3(CCOc4ccccc43)C2=O)c(C)n1Cc1ccco1` (stereo not given), for which the growth inhibition in experiment [1] is 42%; in experiment [4] it was 93% (active). The inhibition is 13% in experiment [2] and 5% in experiment [3]. Further, the result in experiment [5], in experiment [6], in experiment [7] and in experiment [8] was inactive.
Take `COc1c(C2CCN(CCCCNC(=O)c3ccc(-c4ccc(Cl)cc4)c(OCC(N)=O)c3)CC2)ccc2c1CCCC2`: the growth inhibition is 11% in experiment [1] and 97% (active) in experiment [4]. Further, the inhibition is 43% in experiment [2] and 3% in experiment [3]. Besides, the result in experiment [5], in experiment [6], in experiment [7] and in experiment [8] was inactive.
Turning to `Cc1noc(C)c1-c1ccc2c(Nc3ccc(C(F)(F)F)cc3)c(C(N)=O)cnc2c1`, the growth inhibition in experiment [1] was 95% (active); in experiment [4] it was 100% (active). For the same compound, the inhibition in experiment [2] is 1%; in experiment [3] it was 6%. Further, the result in experiment [5], in experiment [6], in experiment [7] and in experiment [8] was inactive.
Turning to `COc1ccccc1C1CCN(C2CCC(NC(=O)c3cc4ccccc4[nH]3)CC2)CC1` (stereo not given), the growth inhibition in experiment [1] is 7%; in experiment [4], 88% (active). Further, the inhibition is 49% in experiment [2] and 0% in experiment [3]. Further, the outcome in experiment [5], in experiment [6], in experiment [7] and in experiment [8] was inactive.
In the case of `CCCN(C(=O)c1ccccc1C)c1nnc(-c2ccccc2C)s1`, the values for the growth inhibition in experiment [1] and in experiment [4] were 65% (active) and 90% (active), respectively. In addition, the inhibition is 16% in experiment [2] and -7% in experiment [3]. Moreover, the result in experiment [5], in experiment [6], in experiment [7] and in experiment [8] was inactive.
Consider `O=C(c1ccc(-c2cccc(-c3nc4ccc(F)cc4[nH]3)c2)cc1)N1CCCCC1CN1CCC(O)C1` (stereo not given), for which the growth inhibition in experiment [1] was -4%; in experiment [4], 91% (active). In addition, the inhibition was 11% in experiment [2] and -1% in experiment [3]. Besides, the outcome in experiment [5], in experiment [6], in experiment [7] and in experiment [8] was inactive.
On to `Cc1cccc(Nc2c(-c3cc(Br)ccc3O)nc3ncccn23)c1`, for which the growth inhibition is 98% (active) in experiment [1] and 100% (active) in experiment [4]. Besides, the inhibition was -2% in experiment [2] and 1% in experiment [3]. The outcome in experiment [5], in experiment [6], in experiment [7] and in experiment [8] was inactive.
Consider `CCCCc1ccc(S(=O)(=O)Nc2ccc3c(c2)CCN(Cc2c[nH]c4cnccc24)CC3)cc1`, for which the growth inhibition in experiment [1] is 12%; in experiment [4], 99% (active). Further, the inhibition in experiment [2] is 41%; in experiment [3], -5%. Moreover, the result in experiment [5], in experiment [6], in experiment [7] and in experiment [8] was inactive.
Turning to `CC(C)N1CCC(N(Cc2ccc(-c3ccc(C(F)(F)F)cc3)cc2)C(=O)CCCn2c(CCc3cccc(F)c3F)nc(=O)c3ccccc32)CC1`, the growth inhibition was 60% (active) in experiment [1] and 89% (active) in experiment [4]. The inhibition is 45% in experiment [2] and -5% in experiment [3]. In addition, the outcome in experiment [5], in experiment [6], in experiment [7] and in experiment [8] was inactive.
On to `CCc1cn2c3c(cc(C(=O)N[C@@H](Cc4ccccc4)[C@H](O)CNC4CCOCC4)cc13)N(C(C)C)S(=O)(=O)CC2`, for which the growth inhibition in experiment [1] is 99% (active); in experiment [4], 98% (active). For the same compound, the inhibition is 0% in experiment [2] and -2% in experiment [3]. Besides, the outcome in experiment [5], in experiment [6], in experiment [7] and in experiment [8] was inactive.
In the case of `COc1ccc2nc3cc(Cl)ccc3c(NCc3ccccc3)c2c1`, the growth inhibition in experiment [1] was 50% (active); in experiment [4], 101% (active). Also, the inhibition was 8% in experiment [2] and 5% in experiment [3]. In addition, the result in experiment [5], in experiment [6], in experiment [7] and in experiment [8] was inactive.
As for `CN1CCCC1CCNCc1cccc(-c2cnc(N3CCCC(C)(C)C3)nc2)c1` (stereo not given), the growth inhibition is 95% (active) in experiment [1] and 98% (active) in experiment [4]. The inhibition in experiment [2] was 99% (active); in experiment [3] it was 5%. In addition, the result in experiment [5], in experiment [6], in experiment [7] and in experiment [8] was inactive.
As for `CCCCC(CC)C(=O)C(NC(=O)[C@H](CSC(c1ccccc1)(c1ccccc1)c1ccccc1)NC(=O)OC(C)(C)C)C(=O)OC` (stereo not given in full), the growth inhibition in experiment [1] was 31%; in experiment [4], 88% (active). Further, the inhibition was 8% in experiment [2] and 0% in experiment [3]. Moreover, the result in experiment [5], in experiment [6], in experiment [7] and in experiment [8] was inactive.
In the case of `CCN(CC)CCN(Cc1ccc(-c2ccc(C(F)(F)F)cc2)cc1)C(=O)Cn1c(/C=C/c2ccco2)nc(=O)c2ccccc21`, the growth inhibition in experiment [1] is 86% (active); in experiment [4] it was 94% (active). Besides, the values for the inhibition in experiment [2] and in experiment [3] were 28% and -2%, respectively. Besides, the outcome in experiment [5], in experiment [6], in experiment [7] and in experiment [8] was inactive.
With `Cc1cc(N(C)C2CCN(C)C2)nc(Nc2ccccc2Cl)n1` (stereo not given), the growth inhibition in experiment [1] is 84% (active); in experiment [4], 100% (active). Further, the inhibition in experiment [2] is 1%; in experiment [3] it was -1%. Further, the outcome in experiment [5], in experiment [6], in experiment [7] and in experiment [8] was inactive.
Turning to `COc1ccc2c(NN=Cc3cccc(F)c3)cc(C)nc2c1`, the growth inhibition is 100% (active) in experiment [1] and 101% (active) in experiment [4]. In addition, the inhibition in experiment [2] is 17%; in experiment [3], -4%. Besides, the result in experiment [5], in experiment [6], in experiment [7] and in experiment [8] was inactive.
For the compound `COc1ccc2ncc(C#N)c(CCN3CCC(NCc4ccc5c(c4)NC(=O)CO5)CC3)c2c1`, the growth inhibition in experiment [1] was 43%; in experiment [4] it was 99% (active). Besides, the inhibition in experiment [2] was 25%; in experiment [3] it was -3%. For the same compound, the result in experiment [5], in experiment [6], in experiment [7] and in experiment [8] was inactive.
For `COc1ccc(NC(=O)Nc2nc3ccccc3s2)cc1N1CCN(C)CC1`, the growth inhibition was 22% in experiment [1] and 95% (active) in experiment [4]. Moreover, the inhibition was 6% in experiment [2] and -1% in experiment [3]. The result in experiment [5], in experiment [6], in experiment [7] and in experiment [8] was inactive.
As to `CN(C)c1ccc(-c2cscc2C(=O)NC2CCCN(Cc3cccnc3)C2)cc1` (stereo not given), the growth inhibition in experiment [1] was 70% (active); in experiment [4], 89% (active). For the same compound, the figures for the inhibition in experiment [2] and in experiment [3] were 5% and 0%, respectively. For the same compound, the outcome in experiment [5], in experiment [6], in experiment [7] and in experiment [8] was inactive.

The record behind these values is PubChem BioAssay.
